Measured values from PubChem BioAssay AID1835 (Johns Hopkins Ion Channel Center, 2009).
Out of some 2,400 compounds screened, about 750 (31%) were called active.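 The calls were made as follows: active = median signal gain over dofetilide-blocked control wells reaching their mean plus 3 SD, so readout 1 at least 0; inactive = the rest.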 The list shows a part of the results.

target: Voltage-gated inwardly rectifying potassium channel KCNH2 (Homo sapiens) (UniProt Q12809); assay: hERG protection against dofetilide inhibition, confirmation, cell-based, thallium flux, duplicate retest, dofetilide IC70 (AID 1835); conditions: hERG cell line, FluxOR thallium flux, dofetilide-blocked; at 10 µM; hits give high values
Sequence (Q12809 whole entry, looked up): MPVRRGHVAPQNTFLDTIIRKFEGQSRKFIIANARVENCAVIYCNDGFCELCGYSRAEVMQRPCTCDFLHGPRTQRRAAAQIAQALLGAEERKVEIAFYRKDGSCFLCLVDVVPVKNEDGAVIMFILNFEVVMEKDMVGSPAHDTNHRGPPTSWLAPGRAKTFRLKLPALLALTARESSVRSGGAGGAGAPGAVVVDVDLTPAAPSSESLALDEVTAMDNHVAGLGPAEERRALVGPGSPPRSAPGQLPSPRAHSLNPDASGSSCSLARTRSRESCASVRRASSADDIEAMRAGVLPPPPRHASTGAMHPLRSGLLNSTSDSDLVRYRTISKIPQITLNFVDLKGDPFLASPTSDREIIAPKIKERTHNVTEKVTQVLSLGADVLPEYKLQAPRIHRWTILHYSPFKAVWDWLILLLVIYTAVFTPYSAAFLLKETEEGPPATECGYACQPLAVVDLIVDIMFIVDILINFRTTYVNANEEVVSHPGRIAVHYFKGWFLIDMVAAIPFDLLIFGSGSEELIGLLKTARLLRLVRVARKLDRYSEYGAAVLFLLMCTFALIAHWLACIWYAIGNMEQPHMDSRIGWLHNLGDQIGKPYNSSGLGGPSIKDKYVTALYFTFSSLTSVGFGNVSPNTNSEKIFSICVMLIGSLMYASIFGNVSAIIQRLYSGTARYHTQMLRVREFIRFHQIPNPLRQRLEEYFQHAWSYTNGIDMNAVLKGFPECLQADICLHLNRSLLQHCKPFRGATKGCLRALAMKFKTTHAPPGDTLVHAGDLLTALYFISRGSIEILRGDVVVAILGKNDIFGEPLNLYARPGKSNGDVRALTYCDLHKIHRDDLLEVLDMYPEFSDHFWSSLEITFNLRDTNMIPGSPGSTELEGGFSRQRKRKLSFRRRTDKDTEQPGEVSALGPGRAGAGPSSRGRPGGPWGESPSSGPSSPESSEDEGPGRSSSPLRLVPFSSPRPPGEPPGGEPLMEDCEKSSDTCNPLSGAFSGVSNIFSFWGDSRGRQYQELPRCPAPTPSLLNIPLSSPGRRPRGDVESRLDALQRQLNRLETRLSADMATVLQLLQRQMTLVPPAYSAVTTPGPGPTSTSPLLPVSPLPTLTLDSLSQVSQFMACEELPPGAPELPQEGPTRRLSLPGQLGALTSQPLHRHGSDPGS

SMILES | activity increase over dofetilide control, less the hit threshold
C=CCN(CC=C)C(=S)NC(=O)c1ccc(-c2ccccc2)cc1 | -2% (inactive)
NC(=O)Cn1c2[n+](c3ccccc31)CC(O)CS2 (stereo not given) | -24% (inactive)
C/C(=N\NC(N)=S)c1ccncc1 | -3% (inactive)
O=C(N/N=C/C(Cl)=C/c1ccc([N+](=O)[O-])cc1)C(=O)Nc1ccc(C(=O)O)cc1 | -13% (inactive)
COc1cc(OC)cc(C(=O)NC(=S)N(Cc2ccccc2)C(C)C)c1 | 30% (active)
CCSc1nc2c(c(=O)[nH]1)C(c1ccc(C)cc1)C1=C(CCCC1=O)N2 (stereo not given) | -7% (inactive)
CCOc1ccc(C(=O)NC(=S)N(Cc2ccccc2)Cc2ccccc2)cc1 | 73% (active)
Cc1onc(C(=O)N2CCC(C(N)=O)CC2)c1-c1ccccc1Cl | -17% (inactive)
CCOc1ccc(Nc2ccc([N+](=O)[O-])c3nonc23)cc1 | -6% (inactive)
CSc1cccc(NC(=O)CN2C(=O)c3ccccc3S2(=O)=O)c1 | -19% (inactive)
O=C(CCNC(=O)C1CCN(S(=O)(=O)c2ccc(F)cc2)CC1)NCc1ccc(Cl)cc1 | -16% (inactive)
COc1ccc(COC(=O)C2CCN(S(=O)(=O)c3cccs3)CC2)cc1 | -27% (inactive)
COc1ccc(C(=O)NNC(=O)CSc2nnc(COc3ccccc3)n2C)cc1 | -24% (inactive)
CCC1CCCCN1C(=S)NC(=O)c1ccc([N+](=O)[O-])cc1 (stereo not given) | 28% (active)
CN(C)c1oc(-c2ccccc2[N+](=O)[O-])nc1C#N | -15% (inactive)
O=C(O)CCCNC(=O)c1nn(Cc2ccccc2)c(=O)c2ccccc12 | 3% (active)
COC(=O)c1c(NS(=O)(=O)Cc2ccccc2)sc2c1CCCC2 | 31% (active)
O=C(CCc1ccccc1)Nc1nccs1 | -12% (inactive)
Cc1ccnc(N2CCC(C(=O)Nc3ccc(Oc4ccccc4)cc3)CC2)n1 | -11% (inactive)
CCCCn1nnc(NC(=O)Cc2ccc(Cl)cc2)n1 | -3% (inactive)
C=CCn1c(=S)[nH]c2sc3c(c2c1=O)CCC3 | 27% (active)
Oc1c(Br)cc(Cl)cc1C=Nc1ccccc1Br | 9% (active)

SMILES | activity increase over dofetilide control, less the hit threshold
C=CCn1c2ccccc2c(=O)c2cc(C#Cc3ccsc3)ccc21 | 17% (active)
COC(=O)c1ccc(Cn2cnc3c(cnn3-c3ccc(Cl)cc3)c2=O)o1 | -2% (inactive)
CCc1cc2c(=O)n(CCC(C)C)c(=S)[nH]c2s1 | 71% (active)
CCCCNC(=S)NNC(=O)c1ccc2c(c1)OCO2 | -13% (inactive)
Cc1occc1C(=O)Nc1cccc([N+](=O)[O-])c1 | -20% (inactive)
O=C1OC(/C=C/c2ccc(Cl)cc2Cl)=NC/1=C\c1cccs1 | -7% (inactive)
COc1ccc(C(=O)Nc2ccc(-n3nncc3C(C)(C)C)cc2)cc1 | -4% (inactive)
Cc1cccc(/C=N/n2c(COc3ccccc3)n[nH]c2=S)c1 | 1% (active)
CC(C)(C)c1nc(SCC(=O)N2CCCC2)c2ccccc2n1 | -15% (inactive)
O=C(COc1ccccc1)NC(=S)N1CCc2ccccc21 | 3% (active)
CCC1=NN(C(=O)c2ccc(Cl)cc2)C(O)(c2ccc(C)cc2)C1 (stereo not given) | -14% (inactive)
CC1Cc2ccccc2N1C(=S)NC(=O)c1ccco1 (stereo not given) | 6% (active)
O=C(CC(=O)c1ccccc1O)c1cccc(F)c1 | -6% (inactive)
CCC1(c2ccc(Cl)cc2)NC(=S)N(c2ccc(C)c(C)c2)N1 (stereo not given) | 100% (active)
COc1cc(NC(=O)CSc2ncnc3sc4c(c23)CCC(C)C4)c(C(=O)O)cc1OC (stereo not given) | 94% (active)
Cc1nc2c(C(=O)NCc3cccs3)cnn2c(C)c1Cc1ccccc1 | -12% (inactive)
CSc1nc2ccc(S(=O)(=O)N3CCc4ccccc43)cc2s1 | 0% (inactive)
Cc1ccc(C(=O)N2CCN(c3ccccc3)CC2)cc1S(=O)(=O)N1CCCC1 | 19% (active)
CCCCCN(C(=O)CCC(=O)OCC(=O)N(C)C1CCCCC1)c1c(N)n(CCCC)c(=O)[nH]c1=O | -12% (inactive)
COCCN1C(=O)c2oc3cc(C)c(C)cc3c(=O)c2C1c1ccc(O)cc1 (stereo not given) | -7% (inactive)
Cc1nnc(C)n1/N=C/c1cc(Br)cc(Br)c1O | 15% (active)
CC(C)OC(=O)C1CC(C)(O)C(=O)C(C(=O)OC(C)C)C1c1ccc([N+](=O)[O-])cc1 (stereo not given) | -22% (inactive)

SMILES | activity increase over dofetilide control, less the hit threshold
Cc1ccc(NC(=O)C(=O)NNC(=O)c2ccccc2C)cc1Cl | 54% (active)
COc1ccc(/C=C/C(=O)NC(=S)NNC(=O)c2cccs2)cc1 | -24% (inactive)
O=C(O)c1cc(N/N=C/c2ccc(-c3ccccc3)cc2)ccc1Cl | -16% (inactive)
CCOC(=O)/C(C)=N/NC(=O)c1ccc([N+](=O)[O-])cc1 | 17% (active)
CC(C1CC2CCC1C2)n1c(-c2cccs2)n[nH]c1=S (stereo not given) | -4% (inactive)
CCOC(=O)N/N=C\c1ccc(-c2cc(Cl)ccc2Cl)o1 | -2% (inactive)
O=C1OCCC1Sc1nc2ccccc2c(=O)n1Cc1ccc(F)cc1 (stereo not given) | 9% (active)
CN(C)CCCN=C(NO)c1ccc(Cl)cc1Cl | 4% (active)
Cc1onc(-c2ccccc2Cl)c1C(=O)NC(=S)Nc1ccc(C(C)C)cc1 | -20% (inactive)
CCOC(=O)c1c(C)cccc1OCC(N)=O | -16% (inactive)
O=c1[nH]c(C(Cl)(Cl)Cl)nc2ccc3ccccc3c12 | 4% (active)
CCC(NS(=O)(=O)c1ccc(OC)cc1)C(=O)O (stereo not given) | -13% (inactive)
O=C1CSC(=S)N1/N=C/c1cc(Br)ccc1O | 7% (active)
O=C(c1ccccc1)c1nccn1-c1ccc(Cl)nn1 | -11% (inactive)
CCC1=C(OC(=O)N(CC)CC)N2C(=O)OC(=NCC3CC3)[C@]2(C)[C@H]2C1=CC[C@H]1C(=O)N(C)C(=O)[C@H]12 | -1% (inactive)
CC(Oc1ccc(Cl)cc1Cl)C(=O)NC(=S)N1CCc2ccccc21 (stereo not given) | 36% (active)
COc1ccccc1-n1c(C)nc2cc(C(=O)NCc3ccc4c(c3)OCO4)ccc21 | -27% (inactive)
Cc1cc(C)c(-c2cc(NC(=O)COC(=O)c3ccc(NC(=O)CC#N)cc3)n(-c3ccccc3)n2)cc1C | -15% (inactive)
COc1ccc(C)cc1-n1nnnc1SCc1nc2ccccc2c(=O)[nH]1 | -16% (inactive)
O=C1c2ccccc2C(=O)N1c1cccnc1 | -12% (inactive)
CCCCCCC12CCC(C(=O)O)(CC1)CC2 | 14% (active)
CCOC(=O)c1c(CC(C)C)csc1NC(=O)c1ccccc1C(=O)O | -13% (inactive)

SMILES | activity increase over dofetilide control, less the hit threshold
O=C(OCc1ccccc1)/C(=C/c1cccc([N+](=O)[O-])c1)NC(=O)c1ccco1 | -5% (inactive)
COCCNC(=O)C(c1ccncc1)N(C(=O)Cn1nnc2ccccc21)c1ccc(OC)cc1 (stereo not given) | -9% (inactive)
CCOc1ccc2nc(/N=C/c3nc(-c4ccc(Br)cc4)oc3O)sc2c1 | 11% (active)
COc1cc(C(=O)NCCNc2nc3cc(C)ccc3cc2C#N)cc(OC)c1OC | -2% (inactive)
CCCOc1ccc(-c2c(C(=O)N/N=C/c3ccccc3OCC)nnn2-c2nonc2N)cc1 | -7% (inactive)
CCN(CC)C(=O)CN1C(=O)c2cccc3cccc(c23)C1=O | -15% (inactive)
O=C(O)CSc1nc2ccccc2nc1Cc1ccccc1F | 5% (active)
Cc1cc(O)c(/C=N/OCc2ccc(Cl)cc2Cl)c(=O)o1 | -4% (inactive)
CCCOc1ccc(CN(CCC#N)C(=S)NC(=O)c2ccccc2)cc1 | 9% (active)
CN(C)C(=O)c1ccc(NC(=O)c2cncc(Br)c2)cc1 | -12% (inactive)
COc1ccc(N2CCN(S(=O)(=O)c3ccc(Br)s3)CC2)cc1 | -14% (inactive)
Cc1cnc(C(=O)Nc2nccs2)cn1 | -22% (inactive)
Cc1[nH]n2c(=O)cc(C(C)C)nc2c1-c1ccccc1 | -6% (inactive)
CCCOc1ccc(C(=O)NNC(=S)NC(=O)c2ccccc2)cc1 | -36% (inactive)
Nc1nc2n(n1)C1(CCCCC1)C1=C(CCCC1)N2 | -26% (inactive)
Cc1cccc(C)c1NC(=S)NC(=O)c1ccc(Br)o1 | 73% (active)
CC1CCCC(C(=O)OCc2ccccc2)N1 (stereo not given) | -3% (inactive)
CC(=O)c1ccc2c(c1)OCCOCCOCCO2 | -14% (inactive)
Cc1ccc(C)c(N2CCN(S(=O)(=O)c3ccc(-c4ccc(=O)[nH]n4)o3)CC2)c1 | -11% (inactive)
CCc1ccccc1NC(=O)CC1CS(=O)(=O)CC1CC(=O)Nc1ccccc1CC (stereo not given) | -4% (inactive)
COCCn1c(SCC(=O)Nc2cc(C)cc(C)c2)nc2ccccc2c1=O | -9% (inactive)
COC(=O)c1ccc(C(=O)NC(=S)Nc2nc3c(s2)CCCC3)cc1 | 13% (active)

SMILES | activity increase over dofetilide control, less the hit threshold
Cc1sc2ncnc(SCC(=O)c3ccc(O)cc3O)c2c1C | 2% (active)
CC[C@@H](C(=O)[C@@H](C)[C@@H](O)[C@H](C)CCc1ccc(C)c(O)c1C(=O)O)[C@H]1O[C@](CC)([C@H]2CC[C@](O)(CC)[C@H](C)O2)C[C@@H]1C | 93% (active)
O=C(CCN1C(=O)/C(=C/c2cccs2)SC1=S)Nc1cccc(C(=O)O)c1 | -13% (inactive)
CCOC(=O)C1=C(c2ccccc2)NC(=O)NC1c1ccc(OC)c(OC)c1 (stereo not given) | -6% (inactive)
CCn1cc(CCC(=O)NCc2cccc(OC)c2OC)c2ccccc21 | -12% (inactive)
CCn1c2ccccc2c2cc(NC(=O)COc3ccccc3)ccc21 | -20% (inactive)
Cc1nc(Oc2ccc(Cl)cc2)c2oc3ccccc3c2n1 | -9% (inactive)
O=C(CSc1nnc(SCc2ccccc2)s1)N/N=C/c1ccc(Cl)cc1Cl | -6% (inactive)
CCC1=NN(C(=O)c2ccc(Cl)cc2)C(O)(c2ccccc2)C1 (stereo not given) | -24% (inactive)
COc1cccc(CN=c2c([N+](=O)[O-])nn(-c3ccccc3C)n2O)c1 | -15% (inactive)
COc1ccc2c(c1)O[C@@H](c1cccc(C(F)(F)F)c1)[C@H](OC(=O)NCCc1ccc(OC)c(OC)c1)C2=O | 3% (active)
O=C(COc1ccc2ccccc2c1Br)Nc1cccnc1 | 31% (active)
COCc1cc(C)nc(OCC(=O)N/N=C/c2ccc(-c3cc([N+](=O)[O-])ccc3Cl)o2)c1C#N | -7% (inactive)
NC(=O)c1cccnc1Nc1cccc([N+](=O)[O-])c1 | 10% (active)
NNC(=O)CNc1ccccc1Cl | -9% (inactive)
CCOC(=O)C1=C(O)/C(=C/c2ccc(OCC(=O)O)c(OC)c2)SC1=Nc1ccc(OCC)cc1 | -9% (inactive)
Cc1cc(C)cc(NC(=O)N2CCCC2C(=O)Nc2ccc(-n3cnnn3)c(C)c2)c1 (stereo not given) | -28% (inactive)
O=C(COC(=O)c1cc(S(=O)(=O)NCc2ccccc2)ccc1O)NCc1ccccc1 | -7% (inactive)
CCc1cccc(C)c1NC(=O)C1=C(C(=O)O)CCCC1 | -14% (inactive)
CCOc1ccc(S(=O)(=O)Nc2nc3ccccc3nc2-n2ccc(=NC(=O)c3cccs3)cc2)cc1 | -6% (inactive)
CN(C)CCOC(=O)C1(c2ccccc2)CCCC1 | -3% (inactive)
O=C(O)CN1C(=O)C(=O)N(Cc2ccc(C(F)(F)F)cc2)C1=O | 6% (active)
